From PubChem BioAssay (NCATS)
Inconclusive results are not listed. Where a call stands in place of a potency, no number is given. Activity calls are given as the source filed them. The call rests on the fitted dose curve; in most records, active means well fitted inhibition curve with a large enough effect; inconclusive means small, poorly fitted or top-dose-only effect; inactive means no such curve, though single readings can be large or run the other way.

What was measured:
[1] = tested on: Zika virus NS2B-NS3 protease (unlinked complex); assay: Primary screen GU Rhodamine qHTS for Zika virus inhibitors: Unlinked NS2B-NS3 protease assay (AID 1347159); further: nearly all actives have a fitted effect of over 60% in size
How it was run: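 Unlinked NS2B/NS3, 25 nM; Rhod110 peptide, 1.5 microM; compounds, up to 114 microM. Reaction run 15 min at RT in 10 mM Tris-HCl pH 8.0, 0.01% Tween 20; kinetic fluorescence change fitted with a 4-parameter Hill model.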

[2] = tested on: Zika virus NS2B-NS3 protease (linked construct); assay: Primary screen NINDS Rhodamine qHTS for Zika virus inhibitors (AID 1347160); further: nearly all actives have a fitted effect of over 55% in size
How it was run: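 Single-chain NS2B-NS3 protease, 25 nM, pH 8.0; compounds preincubated 15 min. Activity: Rhodamine110 release from 1.5 microM substrate over 15 min, room temperature, data fitted to 4-parameter Hill.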
Potency means the concentration at half of the fitted maximal effect.

Question: Which Potency [1] does the source give for CCc1c(C)nc2c(-c3cnn(-c4cc(CO)ccn4)c3)c[nH]n2c1=O here?
Answer: The Potency was “inactive”.

Question: And the Potency [2]?
Answer: The Potency was “inactive”.

Question: How did the Potency [1] turn out when C=C[C@]1(C)C[C@H](O)[C@@H]2[C@H](OC(=O)[C@@H]2C)C1/C(C)=C/O[C@@H]1O[C@H](CO)[C@@H](O)[C@H](O)[C@H]1O (some centres not stated) was run?
Answer: The Potency was “inactive”.

Question: What about the Potency [2] of the same molecule?
Answer: Its Potency is “inactive”.

Question: Which Potency [1] does the source give for COC(=O)C1=CO[C@@H](O[C@@H]2O[C@H](CO)[C@@H](O)[C@H](O)[C@H]2O)[C@H]2[C@@H]1C=C[C@@]21C=C([C@H](C)O)C(=O)O1 here?
Answer: The Potency was “inactive”.

Question: And the Potency [2]?
Answer: The Potency was “inactive”.

Question: Which Potency [1] does the source give for CC1OC(OC2CCC3(C)C(CCC4(C)C3CC=C3C5CC(C)(C)CCC5(C(=O)OC5OC(CO)C(O)C(O)C5O)CCC34C(=O)O)C2(C)C)C(O)C(O)C1O (configuration not stated) here?
Answer: Its Potency is “inactive”.

Question: What about the Potency [2] of the same molecule?
Answer: Its Potency is “inactive”.

Question: Which Potency [1] does the source give for CC1(C)CC2C(O)c3cocc3CC(C)(O)C2C1 (configuration not stated) here?
Answer: The Potency was “inactive”.

Question: What about the Potency [2] of the same molecule?
Answer: The Potency was “inactive”.

Question: What does the source list for CC(C)[C@@](C)(O)[C@@H]1CN(c2nc(-c3[nH]nc4ncccc34)c(F)cc2Cl)CCN1?
Answer: Potency [1]: inactive; Potency [2]: inactive

Question: What does the source list for CC1COC(Nc2ccc3ncnc(Nc4ccc(OCc5nccs5)c(Cl)c4)c3c2)=N1 (configuration not stated)?
Answer: Potency [1]: inactive; Potency [2]: inactive

Question: What does the source list for Cc1cc(O)cc(O[C@@H]2O[C@H](CO)[C@@H](O)[C@H](O)[C@H]2O)c1?
Answer: Potency [1]: inactive; Potency [2]: inactive

Question: With O=C(c1cn(Cc2cncn2Cc2ccc(Br)cc2)cc1-c1cccc2ccccc12)N1CCOCC1 as the molecule, how does the Potency [1] read?
Answer: Its Potency is “inactive”.

Question: What about the Potency [2] of the same molecule?
Answer: Its Potency is “inactive”.

Question: What does the source list for CC(=O)c1cc2c(cc1O)OC(C)(C)C=C2?
Answer: Potency [1]: inactive; Potency [2]: inactive

Question: What does the source list for O=S(=O)(c1ccc(S(=O)(=O)n2cnc3ccccc32)cc1)N1CCCCCC1?
Answer: Potency [1]: inactive; Potency [2]: inactive

Question: For COc1ccc(C2(O)CCC(N3CC[C@@H](NC(=O)CNC(=O)c4cccc(C(F)(F)F)c4)C3)CC2)cn1 (some centres not stated), which Potency [1] is on record?
Answer: Its Potency is “inactive”.

Question: What about the Potency [2] of the same molecule?
Answer: The Potency was “inactive”.

Question: With Cn1nnc(-c2ccc(-c3ccc(N4C[C@H](COP(=O)(O)O)OC4=O)cc3F)cn2)n1 as the molecule, how does the Potency [1] read?
Answer: Its Potency is “inactive”.

Question: What about the Potency [2] of the same molecule?
Answer: Its Potency is “inactive”.

Question: With CC(=O)OC1C(=O)C2(C)C(O)CC3OCC3(OC(C)=O)C2C(OC(=O)c2ccccc2)C2(O)CC(OC(=O)C(O)C(NC(=O)c3ccccc3)c3ccccc3)C(C)=C1C2(C)C (configuration not stated) as the molecule, how does the Potency [1] read?
Answer: Its Potency is “inactive”.

Question: What about the Potency [2] of the same molecule?
Answer: Its Potency is “inactive”.

Question: How did the Potency [1] turn out when CCNC(=O)Nc1ccc(-c2nc3c(c(N4CCOC[C@@H]4C)n2)CCN(c2ncccn2)C3)cc1 was run?
Answer: The Potency was “inactive”.

Question: And the Potency [2]?
Answer: The Potency was “inactive”.

Question: Which results are given for CNC(C)C(=O)NC(C(=O)N1CCCC1c1nc(C(=O)c2ccc(F)cc2)cs1)C1CCCCC1 (configuration not stated)?
Answer: Potency [1]: inactive; Potency [2]: inactive

Question: Which results are given for C=C1CC[C@@H]2[C@@](C)(CO[C@@H]3O[C@H](CO)C(O)[C@H](O)C3O)[C@H](O)CC[C@@]2(C)[C@@H]1CC/C(C)=C/CO (some centres not stated)?
Answer: Potency [1]: inactive; Potency [2]: inactive

Question: For O=C(COc1cccc2c(=O)[nH]ccc12)c1ccccc1, which Potency [1] is on record?
Answer: Its Potency is “inactive”.

Question: And the Potency [2]?
Answer: Its Potency is “inactive”.

Question: For Cc1ccc(S(=O)(=O)n2ccc(-c3c(-c4ccc(Cl)cc4)noc3C)n2)cc1, which Potency [1] is on record?
Answer: The Potency was “inactive”.

Question: What about the Potency [2] of the same molecule?
Answer: Its Potency is “inactive”.

Question: With CCCNc1ccc2ncc(-c3ccc4[nH]ncc4c3)n2n1 as the molecule, how does the Potency [1] read?
Answer: The Potency was “inactive”.

Question: What about the Potency [2] of the same molecule?
Answer: The Potency was “inactive”.

Question: For CC1(C)CC(=O)C2=C(C1)NC(=S)NC2c1cccc(O)c1 (configuration not stated), which Potency [1] is on record?
Answer: The Potency was “inactive”.

Question: And the Potency [2]?
Answer: The Potency was “inactive”.

Question: Which Potency [1] does the source give for O=C(/C=C/c1ccc(O)cc1)OC1[C@H](O)CC(O)(C(=O)O)C[C@H]1O (some centres not stated) here?
Answer: The Potency was “inactive”.

Question: What about the Potency [2] of the same molecule?
Answer: The Potency was “inactive”.

Question: With CCCCc1nc2cc(/C=C/C(=O)NO)ccc2n1CCN(CC)CC as the molecule, how does the Potency [1] read?
Answer: Its Potency is “inactive”.

Question: What about the Potency [2] of the same molecule?
Answer: The Potency was “inactive”.

Question: CC[C@H](C)[C@H](NC(=O)[C@H]([C@@H](C)CC)N(C)C(C)=O)C(=O)N[C@H](C(=O)N[C@@H](CC(C)C)C(=O)[C@@]1(C)CO1)[C@@H](C)O was tested. Which Potency [1] did it give?
Answer: The Potency was “inactive”.

Question: And the Potency [2]?
Answer: Its Potency is “inactive”.

Question: With Cc1cc(OCc2nc(-c3ccccc3Cl)cs2)ccc1OCC(=O)O as the molecule, how does the Potency [1] read?
Answer: The Potency was 12.6 µM (active).

Question: What about the Potency [2] of the same molecule?
Answer: Its Potency is 14.1 µM (active).

Question: Which Potency [1] does the source give for Cc1ccc(-c2c(C(=O)CF)n(CCCO)c3ncnc(N)c23)cc1 here?
Answer: Its Potency is “inactive”.

Question: And the Potency [2]?
Answer: The Potency was “inactive”.

Question: With CCC1C(=O)OC23C=C[C@@H]4C(C(=O)O)=CO[C@H](O[C@@H]12)[C@@H]43 (some centres not stated) as the molecule, how does the Potency [1] read?
Answer: Its Potency is “inactive”.

Question: What about the Potency [2] of the same molecule?
Answer: The Potency was “inactive”.

Question: How did the Potency [1] turn out when CC12CCC(C(OC3OC(COC4OCC(O)(CO)C4O)C(O)C(O)C3O)C1)C(C)(C)O2 (configuration not stated) was run?
Answer: The Potency was “inactive”.

Question: And the Potency [2]?
Answer: The Potency was “inactive”.

Question: With Cc1cccc(-c2[nH]c(Cc3cccc(C(N)=O)c3)nc2-c2ccc3nccnc3c2)n1 as the molecule, how does the Potency [1] read?
Answer: The Potency was “inactive”.

Question: What about the Potency [2] of the same molecule?
Answer: Its Potency is “inactive”.

Question: COc1ncc2cc(C(=O)Nc3cc(C(=O)NCc4cccc(Cl)c4)ccc3Cl)c(=O)[nH]c2n1 was tested. Which Potency [1] did it give?
Answer: The Potency was “inactive”.

Question: What about the Potency [2] of the same molecule?
Answer: Its Potency is “inactive”.

Question: Which results are given for CC(O)/C=C/C1(O)C(C)C(O[C@@H]2O[C@H](CO)[C@@H](O)[C@H](O)[C@H]2O)C(O)CC1(C)C (some centres not stated)?
Answer: Potency [1]: inactive; Potency [2]: inactive
